Structures are written as SMILES. Records with an inconclusive call do not appear. Active and inactive are the calls of the source. Calls come from the whole dose curve; as a rule, active = well fitted inhibition curve with a large enough effect; inconclusive = small, poorly fitted or top-dose-only effect, or effect the other way; inactive = flat fitted curve, though single readings scatter.

This assay is described as follows: Secondary Assay for General miRNAs Modulators and/or Inhibitors/Activators of miR-21: miR-30 Firefly Luciferase Assay. The note with it: HeLa miR-30 FLuc reporter, luminescence, 48 h; series mostly up to 38.3 µM. An excerpt: MLSCN Grant: 1 R21 NS059478-01 Assay Provider: Qihong Huang, The Wistar Institute NCGC Assay Overview: MicroRNAs (miRNAs) are endogenously encoded small (~20-25 nucleotides), nonprotein-coding RNAs that are involved in post-transcriptional repression of target messenger RNAs (mRNAs) (Le and Hannon, 2004). Estimated to be involved in the regulation of 30% of all protein-coding mRNAs (Filipowicz et al., 2008), miRNAs play a significant role in many biological processes including cellular differentiation and tissue development (Ghildiyal and Zamore, 2009). […] Compounds active in the miR-21 FLuc assay were clustered using Leadscope and active chemical series were prioritized based on chemical properties, potential for medicinal chemistry optimization, and SAR. Within each chemical series, representative compounds were re-acquired to test for activity in a secondary assay based on the quality of their CRC, efficacy, and potency. The secondary assay to determine if compounds active in the miR-21 FLuc assay were potentially specific for miR-21 and were not general modulators of the miRNA pathway was another cell-based FLuc reporter gene assay, this time targeting miR-30. Compounds found active in both the miR-21 FLuc and miR-30 FLuc assays are not considered miR-21 specific compounds, and may be general miRNA modulators.
NCGC Assay Protocol Summary: Reagents: HeLa cells stably expressing firefly luciferase (FLuc) under the control of a CMV promoter (upstream) and a miR-30 binding sequence directly downstream of the gene. These cells also stably express miR-30. Control compounds used were compound C3 (provided by collaborator), N6-phenyladenosine (MP Biomedicals, 0215379625), and DMSO. Assay Summary: 6uL of HeLa miR-30-FLuc cells in assay buffer (DMEM, Invitrogen #21063-029; 10% FBS, HyClone #SH30071.03) were dispensed at 1000cells/well (1.7 x 10^5 cells/mL) into Greiner solid-white TC-treated 1536-well plates using a Multidrop Combi (Thermo Fisher Scientific). Plates were incubated for one hour at 37 degree Celsius, 95% humidity, 5% CO2. These assay plates were then treated with 23nL of compound or DMSO using a Kalypsys pin tool, which allows for delivery of a 24-point titration of each compound to the assay plate, with a final compound concentration ranging from approximately 40uM to 5pM. Assay plates were then incubated for 48 hours. After incubation, plates were allowed to come to RT for one hour prior to delivery of 3uL of 3X luciferase detection reagent. After a 15 minute incubation to allow for cell lysis, luciferase activity was measured using a ViewLux CCD imager (PerkinElmer), with an average exposure time of 2-12 seconds. Keywords: NIH Roadmap, MLPCN, MLSMR, qHTS, miR-21, miR-30, microRNA, firefly luciferase, FLuc.
Consider `COc1ccc(CNc2n[nH]c(-c3ccco3)n2)cc1OC`, for which the Potency entry was “inactive”.

Regarding `Cc1cccc(-c2nnc(SCC(=O)Nc3ccc(C)c(C)c3)o2)c1`, the Potency is 3.18 µM (active).

For the compound `NC(=O)c1ccccc1NC(=O)c1ccc(-c2ccc(Br)cc2)o1`, the Potency was 1.13 µM (active).

For `CC(=O)c1cnc2nc(SCc3ccccc3)nn2c1C`, the Potency was 12.6 µM (active).

Take `Clc1ccc(-n2ncc3c(NCc4ccccn4)ncnc32)cc1`: the Potency is 12.6 µM (active).

Consider `Cc1ccc(-c2nsc(SCC(=O)Nc3ccc4c(c3)OCO4)n2)cc1`, for which the Potency is 11.3 µM (active).

Turning to `Cc1ccc(CNc2nc3nc(C)c(Cl)c(C)n3n2)cc1`, the Potency is 6.34 µM (active).

As for `Cc1c(-c2nnc(SCC(=O)Nc3ccccc3F)o2)nnn1-c1ccc(F)cc1`, the Potency was 4 µM (active).

`Cc1cc(SCC(=O)Nc2nsc(-c3ccc(C(C)(C)C)cc3)n2)nc2ccccc12`: the Potency is 2 µM (active).

`O=C(CSc1nnc(-c2ccncc2)o1)Nc1nncs1`: the Potency entry was “inactive”.

`CSc1nsc(SCC(=O)Nc2ccc(F)cc2F)n1`: the Potency is 12.6 µM (active).

Regarding `CS(=O)(=O)n1nc(-c2ccc(Cl)cc2)nc1SCc1ccccc1`, the Potency was 10 µM (active).

Regarding `COc1ccc(NC(=O)CSc2nnc(-c3cccs3)o2)cc1`, the Potency is 3.56 µM (active).

`CC(C)COc1ccc(C(=O)Nc2cc(-c3ccccc3)no2)cc1`: the Potency was 2.25 µM (active).

As for `Cc1ccccc1Nc1nc(N)nc(CN(C)c2ccccc2)n1`, the Potency was 12.6 µM (active).

With `Cc1cccc(-c2nsc(SCC(=O)Nc3ccc4c(c3)OCO4)n2)c1`, the Potency was 22.5 µM (active).

With `Cc1cc(C)cc(NC(=O)CSc2nnc(CNC(=O)c3ccco3)o2)c1`, the Potency entry is “inactive”.

`COc1ccccc1NC(=O)CSc1nnc(-c2ccccn2)o1`: the Potency is 5.04 µM (active).

For `Cn1c(=O)[nH]c2cc(-c3noc(-c4ccc(F)cc4)n3)ccc21`, the Potency was 2.52 µM (active).

As for `Cc1ccc(CNc2nc(-c3ccco3)nn2S(C)(=O)=O)cc1`, the Potency is 2.83 µM (active).

On to `Nc1c(C(=O)Nc2ccccc2Br)sc2nc(-c3cccs3)ccc12`, for which the Potency result was “inactive”.

With `COc1ccc(OCC(=O)Nc2ccc(-c3nc4cc(C)c(C)cc4o3)cc2)cc1`, the Potency is 0.798 µM (active).

Take `COc1ccc(NCc2cccn2-c2nnc(N3CCC(C)CC3)s2)c(OC)c1`: the Potency was 1.79 µM (active).

On to `O=C(CSc1nnc(-c2ccccn2)o1)Nc1cccc(Cl)c1`, for which the Potency is 1.13 µM (active).

`COc1ccc(-c2csc(NC(=O)COC(=O)c3ccc(Br)o3)n2)cc1`: the Potency is 2.25 µM (active).

Turning to `CCc1ccc2oc(C(=O)Nc3nonc3CC)c(C)c2c1`, the Potency was 3.56 µM (active).

As for `COc1cccc(NC(=O)CSc2nnc(-c3cccs3)o2)c1`, the Potency was 5.65 µM (active).

Consider `Cc1cc(C)c2c(N)c(C(=O)Nc3ccccc3F)sc2n1`, for which the Potency was 1.79 µM (active).

On to `CC(=O)Nc1nc2c(C)cc(NC(=O)C3CCCCC3)cc2s1`, for which the Potency was 1.26 µM (active).

Regarding `O=C(Nc1nnc(S(=O)(=O)N2CCCC2)s1)c1ccc(F)cc1`, the Potency result was “inactive”.

On to `O=C(CSc1nnc(-c2ccc(Cl)cc2)o1)Nc1ccc(F)cc1`, for which the Potency is 3.18 µM (active).

`Nc1c(-c2nc(-c3cccs3)no2)nnn1-c1cccc(F)c1`: the Potency was 0.283 µM (active).

With `CCS(=O)(=O)n1nc(-c2ccccc2)nc1NCc1ccco1`, the Potency entry is “inactive”.

`COc1ccc(CNc2nc(-c3ccco3)nn2C(=O)CC(C)C)cc1`: the Potency is 11.3 µM (active).

As for `O=C(CSc1nnc(-c2ccc(C(F)(F)F)cn2)o1)Nc1cccc(Cl)c1`, the Potency was 2.83 µM (active).

Take `COc1ccc(C(=O)Nc2nnc(C(C)C)s2)cc1OC`: the Potency was 7.98 µM (active).

`Cc1ccccc1OCCn1cnc2c(N)ncnc21`: the Potency entry is “inactive”.

For the compound `Cc1ccc(Nc2ncnc(N)n2)cc1C`, the Potency is 10 µM (active).

With `Cc1cccc(-n2nnc(-c3nc(-c4cccs4)no3)c2N)c1`, the Potency is 0.798 µM (active).

Take `CCC(=O)n1nc(-c2cccnc2)nc1NCc1ccc(F)cc1`: the Potency result was “inactive”.

The values above are taken from PubChem BioAssay AID2507 (National Center for Advancing Translational Sciences (NCATS), 2010).
